Test results taken from PubChem BioAssay (EPA / NIEHS).
“And” between values parts separate entries of the source, which are not always exact repeats. Equal values may be shown once. Inconclusive results are not listed. Some structures have more than one record in an assay (separate samples or runs), and their calls can disagree. The source made the active and inactive calls. How the source made its calls, unless noted: active means hit-call score of the fitted dose curve at least 0.9, where 1 is the maximum; inconclusive means response in the unintended direction; inactive means score below 0.9.

How the values were obtained:
[1] = BSK_4H_Eotaxin3: BioMAP Diversity Plus: 4H Assay for Eotaxin 3 Biomarker Activity (AID 2283000; active means hit-call score of the fitted dose curve at least 0.9, where 1 is the maximum; inactive means score below 0.9;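 on outcome: CCL26 protein level quantified by ELISA in parallel with SRB cytotoxicity check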); details: primary human endothelial cells (HUVEC); actives raise or lower the signal
How it was run: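 Eotaxin-3 (CCL26) levels were measured by ELISA in HUVEC primary cultures 24 h post-dosing. Gain or loss of signal was fitted in both directions, with DMSO serving as baseline and negative control.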

[2] = read-out: Intercellular Adhesion Molecule 1 (ICAM1), ICAM1 (gene 3383); assay: BSK_3C_ICAM1: BioMAP Diversity Plus: 3C Assay for Intercellular Adhesion Molecule 1 (ICAM1) Biomarker Activity (AID 2283003; active means hit-call score of the fitted dose curve at least 0.9, where 1 is the maximum; inactive means score below 0.9); details: primary human endothelial cells (HUVEC); actives raise or lower the signal
How it was run: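 Chemicals are dosed onto primary human umbilical vein endothelium (3C system). After 24 h, ICAM-1 is measured by ELISA, and responses are fitted bidirectionally relative to DMSO.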

[3] = molecular target: human Retinoic Acid Receptor beta (RARb), RARB (gene 5915) (UniProt P10826); assay: ATG_RARb_TRANS: Attagene TRANS-FACTORIAL HepG2 Assay for human Retinoic Acid Receptor beta (AID 2283004)
Chain of human Retinoic Acid Receptor beta (RARb), RARB (gene 5915) (P10826 whole entry, looked up, the tested form may be a part): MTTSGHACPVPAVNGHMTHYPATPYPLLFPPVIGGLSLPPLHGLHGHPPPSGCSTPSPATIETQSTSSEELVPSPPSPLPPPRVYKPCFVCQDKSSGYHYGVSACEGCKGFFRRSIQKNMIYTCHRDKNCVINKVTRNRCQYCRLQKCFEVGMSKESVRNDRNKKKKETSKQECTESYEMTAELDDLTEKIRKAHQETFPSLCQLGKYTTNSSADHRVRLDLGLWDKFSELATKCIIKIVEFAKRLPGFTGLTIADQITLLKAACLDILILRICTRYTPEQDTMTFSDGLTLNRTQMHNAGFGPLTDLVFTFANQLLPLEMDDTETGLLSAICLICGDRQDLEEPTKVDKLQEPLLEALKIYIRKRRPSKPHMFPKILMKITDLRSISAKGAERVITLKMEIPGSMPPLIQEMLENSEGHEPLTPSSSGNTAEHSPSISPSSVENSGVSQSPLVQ
How it was run: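 HepG2 cells were transiently transfected with GAL4-UAS reporter units that report activity of exogenous chimeric NR-Gal4 proteins, then exposed to compound for 24 h. Reporter mRNA was quantified by RT-PCR with capillary electrophoresis fluorescence, as gain of signal over DMSO.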

[4] = molecular target: Retinoic acid receptor alpha (Homo sapiens) (UniProt P10276); assay: ATG_RARa_TRANS: Attagene TRANS-FACTORIAL HepG2 Assay for human Retinoic Acid Receptor alpha (RARa) (AID 2283005);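 on AC50: potency for increased reporter signal meaning RARa activation over DMSO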
Chain of Retinoic acid receptor alpha (Homo sapiens) (P10276 whole entry, looked up, the tested form may be a part): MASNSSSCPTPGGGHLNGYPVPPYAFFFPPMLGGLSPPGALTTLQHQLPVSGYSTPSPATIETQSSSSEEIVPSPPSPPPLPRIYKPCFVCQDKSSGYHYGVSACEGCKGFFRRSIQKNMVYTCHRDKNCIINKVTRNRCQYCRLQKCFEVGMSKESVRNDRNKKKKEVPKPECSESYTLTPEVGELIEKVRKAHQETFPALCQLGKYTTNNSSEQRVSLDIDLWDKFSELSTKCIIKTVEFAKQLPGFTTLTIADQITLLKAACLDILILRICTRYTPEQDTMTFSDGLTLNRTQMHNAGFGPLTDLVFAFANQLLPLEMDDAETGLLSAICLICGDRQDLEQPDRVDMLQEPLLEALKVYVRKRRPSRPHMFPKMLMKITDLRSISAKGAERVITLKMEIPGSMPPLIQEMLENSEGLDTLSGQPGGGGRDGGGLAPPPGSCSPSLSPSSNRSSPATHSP
How it was run: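 HepG2 cells transiently transfected with multiple reporter units expressing chimeric RARα-GAL4 fusion, with GAL4-UAS-driven reporters. After 24 h compound exposure, reporter mRNA induction quantified by RT-PCR and capillary electrophoresis with fluorescent labeling; gain-of-signal fitted relative to DMSO control.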

[5] = BSK_3C_Proliferation: Cell Proliferation Assessment in the BioMAP Diversity Plus: 3C Assay (AID 2283006; active means hit-call score of the fitted dose curve at least 0.9, where 1 is the maximum; inactive means score below 0.9;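 on AC50: potency may reflect either rise or fall in cell number versus DMSO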); details: primary human endothelial cells (HUVEC)
How it was run: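 Cells (human umbilical vein endothelial, sub-confluent) receive test chemical; after 48 h they are fixed in 10% trichloroacetic acid, stained with 0.1% SRB and read at 560 nm. Activity is referenced to DMSO, fitting increases and decreases.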

[6] = molecular target: Peroxisome proliferator-activated receptor gamma (Homo sapiens) (UniProt P37231); assay: ATG_PPARg_TRANS: Attagene TRANS-FACTORIAL HepG2 Assay for human Peroxisome Proliferator-activated Receptor-gamma (PPARg) (AID 2283007)
Chain of Peroxisome proliferator-activated receptor gamma (Homo sapiens) (P37231 whole entry, looked up): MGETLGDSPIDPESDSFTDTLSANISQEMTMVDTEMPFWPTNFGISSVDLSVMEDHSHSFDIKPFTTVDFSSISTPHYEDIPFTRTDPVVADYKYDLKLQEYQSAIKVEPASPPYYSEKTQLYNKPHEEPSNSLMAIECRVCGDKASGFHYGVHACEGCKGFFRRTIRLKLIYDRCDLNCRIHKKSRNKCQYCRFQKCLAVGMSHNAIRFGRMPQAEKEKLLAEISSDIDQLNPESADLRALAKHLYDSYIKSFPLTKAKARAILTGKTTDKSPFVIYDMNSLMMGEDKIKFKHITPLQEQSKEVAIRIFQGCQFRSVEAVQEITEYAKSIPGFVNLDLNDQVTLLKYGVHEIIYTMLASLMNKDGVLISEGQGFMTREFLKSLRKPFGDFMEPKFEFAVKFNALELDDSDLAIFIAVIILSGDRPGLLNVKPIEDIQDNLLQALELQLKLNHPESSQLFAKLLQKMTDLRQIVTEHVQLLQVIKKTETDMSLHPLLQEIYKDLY
How it was run: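 Multiplexed reporter transcription units in HepG2, 24 h dosing, reporter transcripts quantified by fluorescent RT-PCR and capillary electrophoresis. Increase over DMSO scored.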

[7] = molecular target: Nuclear receptor subfamily 1 group I member 2 (Homo sapiens) (UniProt O75469); assay: ATG_PXR_TRANS: Attagene TRANS-FACTORIAL HepG2 Assay for human Pregnane X Receptor (PXR) (AID 2283008)
Chain of Nuclear receptor subfamily 1 group I member 2 (Homo sapiens) (O75469 whole entry, looked up, the tested form may be a part): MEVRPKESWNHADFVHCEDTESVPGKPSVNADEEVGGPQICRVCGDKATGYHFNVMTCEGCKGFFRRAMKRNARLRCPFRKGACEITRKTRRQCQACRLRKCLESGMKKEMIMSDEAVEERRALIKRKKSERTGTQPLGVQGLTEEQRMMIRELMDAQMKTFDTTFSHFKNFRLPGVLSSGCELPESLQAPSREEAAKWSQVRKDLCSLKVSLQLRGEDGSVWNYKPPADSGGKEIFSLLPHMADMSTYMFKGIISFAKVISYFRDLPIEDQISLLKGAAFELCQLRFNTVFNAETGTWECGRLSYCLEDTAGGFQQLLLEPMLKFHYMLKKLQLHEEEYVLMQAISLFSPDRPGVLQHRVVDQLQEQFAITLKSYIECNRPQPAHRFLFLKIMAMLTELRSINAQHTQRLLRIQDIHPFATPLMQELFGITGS
How it was run: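 Trans-factorial format: exogenous NR-Gal4 fusion activity, not endogenous factor, in transfected human HepG2 liver cells. After 24 h dosing, RNA isolated, reverse-transcribed, amplified and resolved by capillary electrophoresis; induction scored versus DMSO.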

[8] = molecular target: human Peroxisome Proliferator-activated Receptor alpha (PPARa), PPARA (gene 5465) (UniProt Q07869); assay: ATG_PPARa_TRANS: Attagene TRANS-FACTORIAL HepG2 Assay for human Peroxisome Proliferator-activated Receptor alpha (PPARa) (AID 2283001);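 on AC50: potency for gain of reporter signal over DMSO so agonist or activator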
Chain of human Peroxisome Proliferator-activated Receptor alpha (PPARa), PPARA (gene 5465) (Q07869 whole entry, looked up): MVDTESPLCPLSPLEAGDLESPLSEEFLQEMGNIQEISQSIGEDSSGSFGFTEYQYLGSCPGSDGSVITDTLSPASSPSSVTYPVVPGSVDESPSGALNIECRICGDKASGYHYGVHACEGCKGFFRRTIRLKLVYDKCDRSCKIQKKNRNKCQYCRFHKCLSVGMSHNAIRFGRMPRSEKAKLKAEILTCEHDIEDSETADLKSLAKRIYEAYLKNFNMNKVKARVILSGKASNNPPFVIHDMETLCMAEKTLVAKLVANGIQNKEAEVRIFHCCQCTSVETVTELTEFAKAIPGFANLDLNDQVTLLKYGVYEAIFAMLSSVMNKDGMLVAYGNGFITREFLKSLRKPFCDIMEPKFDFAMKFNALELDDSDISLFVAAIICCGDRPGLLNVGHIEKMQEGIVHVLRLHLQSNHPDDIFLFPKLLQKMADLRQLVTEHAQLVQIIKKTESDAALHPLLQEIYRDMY
How it was run: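 Cells (HepG2) are transfected with multiple reporter transcription units, exposed to chemical for 24 h, then total RNA is reverse-transcribed and amplified. Labelled products are quantified by capillary electrophoresis; induction is referenced to DMSO.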

[9] = molecular target: human Peroxisome Proliferator-activated Receptor delta (PPARd), PPARD (gene 5467) (UniProt Q03181); assay: ATG_PPARd_TRANS: Attagene TRANS-FACTORIAL HepG2 Assay for human Peroxisome Proliferator-activated Receptor delta (PPARd) (AID 2283002)
Chain of human Peroxisome Proliferator-activated Receptor delta (PPARd), PPARD (gene 5467) (Q03181 whole entry, looked up, the tested form may be a part): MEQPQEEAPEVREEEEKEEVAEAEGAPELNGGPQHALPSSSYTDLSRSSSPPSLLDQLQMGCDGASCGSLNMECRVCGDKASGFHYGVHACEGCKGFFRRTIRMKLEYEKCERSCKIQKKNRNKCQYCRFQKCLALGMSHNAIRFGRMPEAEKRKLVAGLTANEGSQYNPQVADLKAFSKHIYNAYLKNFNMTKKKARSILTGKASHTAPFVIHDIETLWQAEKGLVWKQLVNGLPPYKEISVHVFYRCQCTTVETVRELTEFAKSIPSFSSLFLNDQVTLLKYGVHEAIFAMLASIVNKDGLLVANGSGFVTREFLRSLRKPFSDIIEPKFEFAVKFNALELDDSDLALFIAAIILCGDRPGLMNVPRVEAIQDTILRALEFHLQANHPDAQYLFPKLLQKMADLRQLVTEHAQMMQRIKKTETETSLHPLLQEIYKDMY
How it was run: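 Measured quantity: GAL4-UAS reporter transcript induction in HepG2 after 24 h chemical dosing, with NR-Gal4 chimeras supplied by transient transfection. Detection by RT-PCR and capillary electrophoresis; upward fit against DMSO.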

[10] = molecular target: human Retinoic Acid Receptor gamma (RARg), RARG (gene 5916) (UniProt P13631); assay: ATG_RARg_TRANS: Attagene TRANS-FACTORIAL HepG2 Assay for human Retinoic Acid Receptor gamma (RARg) (AID 2283009);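 on AC50: AC50 is for reporter induction above DMSO meaning RARg activation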
Chain of human Retinoic Acid Receptor gamma (RARg), RARG (gene 5916) (P13631 whole entry, looked up, the tested form may be a part): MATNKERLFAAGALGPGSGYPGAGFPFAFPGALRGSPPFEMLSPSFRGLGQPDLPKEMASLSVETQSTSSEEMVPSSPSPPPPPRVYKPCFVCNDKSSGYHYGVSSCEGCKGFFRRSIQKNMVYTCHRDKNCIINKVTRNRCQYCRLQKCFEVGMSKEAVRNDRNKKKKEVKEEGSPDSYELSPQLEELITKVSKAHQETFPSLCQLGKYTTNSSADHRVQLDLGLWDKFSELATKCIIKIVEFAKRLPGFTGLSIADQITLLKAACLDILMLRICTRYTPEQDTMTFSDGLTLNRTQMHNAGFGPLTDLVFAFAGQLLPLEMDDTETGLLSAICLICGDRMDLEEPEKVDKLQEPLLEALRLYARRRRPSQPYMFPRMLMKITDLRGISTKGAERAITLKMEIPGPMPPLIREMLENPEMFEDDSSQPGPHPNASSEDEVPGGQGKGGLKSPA
How it was run: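 TRANS format measured activity of exogenous NR-GAL4 fusion (RARg) in transfected HepG2 liver cells after 24 h dosing. Induced reporter RNA was detected by RT-PCR/capillary electrophoresis fluorescence, analysed in the positive direction against DMSO.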

CC1(C)C(C=C(Cl)Cl)C1C(=O)OC(C#N)c1ccc(F)c(Oc2ccccc2)c1 (centres undefined)
outcome [1]: inactive
outcome [2]: inactive
outcome [3]: inactive
outcome [4]: inactive
AC50 [5]: 10.2 µM (active)
AC50 [6]: 20.9 µM (active)
AC50 [7]: 21.6 µM (active)

O=S1OCC2C(CO1)C1(Cl)C(Cl)=C(Cl)C2(Cl)C1(Cl)Cl (centres undefined)
AC50 [1]: 30.9 µM (active)
outcome [8]: inactive
AC50 [2]: 33.9 µM (active)
outcome [4]: inactive
AC50 [5]: 24.5 µM (active)
outcome [6]: inactive
outcome [7]: inactive

CC(C)OC(=O)Nc1cccc(Cl)c1
outcome [1]: inactive
outcome [8]: inactive
outcome [9]: inactive
outcome [2]: inactive
outcome [3]: inactive
outcome [4]: inactive
outcome [5]: inactive
AC50 [6]: 50 µM (active)
AC50 [7]: 65.4 µM (active)

CNC(=O)CSP(=S)(OC)OC
outcome [1]: inactive
outcome [8]: inactive
outcome [9]: inactive
outcome [2]: inactive
outcome [5]: inactive
outcome [6]: inactive
outcome [7]: inactive

CCOc1nc(NC)nc(NC(=O)NS(=O)(=O)c2ccccc2C(=O)OC)n1
outcome [8]: inactive
outcome [9]: inactive
outcome [2]: inactive
outcome [5]: inactive
outcome [6]: inactive

O=C(O)C(F)(F)C(F)(F)C(F)(F)C(F)(F)C(F)(F)C(F)(F)C(F)(F)F
AC50 [8]: 22.8 µM (active) [middle of 4 runs]
outcome [9]: inactive
outcome [2]: inactive
outcome [5]: inactive
outcome [7]: inactive

CNC(=O)/C=C(\C)OP(=O)(OC)OC
outcome [1]: inactive
outcome [8]: inactive
outcome [2]: inactive
outcome [5]: inactive
outcome [6]: inactive
outcome [7]: inactive

COP(=S)(OC)Oc1ccc([N+](=O)[O-])cc1
outcome [1]: inactive
outcome [8]: inactive
outcome [9]: inactive
outcome [2]: inactive
outcome [5]: inactive
outcome [6]: inactive
outcome [7]: inactive
outcome [10]: inactive

COP(=S)(OC)Oc1ccc(SC)c(C)c1
outcome [8]: inactive
outcome [9]: inactive
outcome [2]: inactive
outcome [3]: inactive
outcome [5]: inactive
AC50 [6]: 33.3 µM (active)
AC50 [7]: 39.3 µM (active)
outcome [10]: inactive

C#CCN1C(=O)COc2cc(F)c(N3C(=O)C4=C(CCCC4)C3=O)cc21
outcome [1]: inactive
outcome [8]: inactive
outcome [2]: inactive
outcome [3]: inactive
outcome [4]: inactive
outcome [5]: inactive
AC50 [6]: 50 µM (active)
outcome [7]: inactive
outcome [10]: inactive

Oc1ccc(Cl)cc1Cc1ccccc1
AC50 [8]: 53.5 µM (active)
outcome [8]: inactive
outcome [9]: inactive
AC50 [2]: 37.1 µM (active) [middle of 7 runs]
outcome [3]: inactive
outcome [4]: inactive
AC50 [5]: 24.8 µM (active) [middle of 7 runs]
AC50 [6]: 8.85 µM (active) [middle of 4 runs]
outcome [6]: inactive
AC50 [7]: 6.4 µM (active) [middle of 5 runs]
outcome [7]: inactive
outcome [10]: inactive

CCS(=O)(=O)c1cccnc1S(=O)(=O)NC(=O)Nc1nc(OC)cc(OC)n1
outcome [8]: inactive
outcome [9]: inactive
outcome [2]: inactive
outcome [4]: inactive
outcome [5]: inactive
outcome [6]: inactive
outcome [7]: inactive
outcome [10]: inactive

CCCN(CCOc1c(Cl)cc(Cl)cc1Cl)C(=O)n1ccnc1
outcome [8]: inactive
outcome [9]: inactive
outcome [2]: inactive
outcome [3]: inactive
AC50 [4]: 2.5 µM (active)
outcome [4]: inactive
AC50 [5]: 26.7 µM (active)
outcome [6]: inactive
AC50 [7]: 2.96 µM (active)
outcome [7]: inactive
outcome [10]: inactive

Clc1ccccc1-c1nnc(-c2ccccc2Cl)nn1
outcome [1]: inactive
outcome [9]: inactive
outcome [2]: inactive
outcome [4]: inactive
AC50 [5]: 11.7 µM (active)
AC50 [6]: 64.7 µM (active)
outcome [7]: inactive
outcome [10]: inactive

ClC1C(Cl)C(Cl)C(Cl)C(Cl)C1Cl (centres undefined)
outcome [8]: inactive
outcome [9]: inactive
AC50 [2]: 28 µM (active)
outcome [2]: inactive
outcome [3]: inactive
AC50 [4]: 20.6 µM (active) and 6.26 µM (active) and 37.2 µM (active)
outcome [4]: inactive
AC50 [5]: 29.2 µM (active) and 28 µM (active)
outcome [5]: inactive
outcome [6]: inactive
AC50 [10]: 6.81 µM (active) and 8.7 µM (active)
outcome [10]: inactive

CNC(=O)Oc1cccc(N=CN(C)C)c1
outcome [8]: inactive
outcome [9]: inactive
outcome [2]: inactive
outcome [3]: inactive
outcome [4]: inactive
outcome [5]: inactive
outcome [6]: inactive
outcome [7]: inactive

CC1(c2ccc(Oc3ccccc3)cc2)OC(=O)N(Nc2ccccc2)C1=O (centres undefined)
AC50 [1]: 16.5 µM (active)
outcome [8]: inactive
outcome [9]: inactive
outcome [2]: inactive
outcome [3]: inactive
outcome [4]: inactive
AC50 [5]: 14 µM (active)
outcome [6]: inactive
outcome [7]: inactive
outcome [10]: inactive

COc1nn(CSP(=S)(OC)OC)c(=O)s1
outcome [8]: inactive
outcome [9]: inactive
outcome [2]: inactive
outcome [3]: inactive
outcome [4]: inactive
outcome [5]: inactive
outcome [7]: inactive
outcome [10]: inactive

N#CN
outcome [1]: inactive
outcome [8]: inactive
outcome [9]: inactive
outcome [2]: inactive
outcome [5]: inactive
outcome [6]: inactive
outcome [7]: inactive

C[C@H]1[C@H](c2ccc(Cl)cc2)SC(=O)N1C(=O)NC1CCCCC1
outcome [1]: inactive
outcome [2]: inactive
outcome [3]: inactive
outcome [4]: inactive
AC50 [5]: 13.1 µM (active)
AC50 [6]: 16 µM (active)
outcome [7]: inactive
outcome [10]: inactive

O=C(O)COc1ccc(Cl)cc1Cl
outcome [1]: inactive
outcome [8]: inactive
outcome [9]: inactive
outcome [2]: inactive
outcome [5]: inactive
outcome [7]: inactive

COP(=O)(OC)OC=C(Cl)Cl
outcome [1]: inactive
outcome [9]: inactive
outcome [2]: inactive
AC50 [5]: 17.6 µM (active)
outcome [6]: inactive
outcome [7]: inactive

COC(=O)c1ccccc1CS(=O)(=O)NC(=O)Nc1nc(OC)cc(OC)n1
outcome [1]: inactive
outcome [8]: inactive
outcome [9]: inactive
outcome [2]: inactive
outcome [3]: inactive
outcome [4]: inactive
outcome [5]: inactive
outcome [6]: inactive
outcome [7]: inactive
outcome [10]: inactive

N#Cc1c(Cl)c(Cl)c(Cl)c(C#N)c1Cl
outcome [8]: inactive
outcome [9]: inactive
AC50 [2]: 1.77 µM (active)
outcome [3]: inactive
outcome [4]: inactive
AC50 [5]: 0.148 µM (active)
outcome [6]: inactive
AC50 [7]: 0.324 µM (active)
outcome [10]: inactive
